From PubChem BioAssay
Active and inactive are the calls of the source.

Columns and labels:
[1] = E. coli DRC41 culture turbidity changes, primary screen, E. coli filamentation inducer project, strain DRC41, OD650, 48 h (AID 1152);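 further: E. coli MC1000 strain DRC41 lacking acrAB efflux pump and sulA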; conditions: E. coli DRC41 (acrAB sulA), higher = more signal, called active from +8 up or from −8 down
[2] = small-molecule binders of probe aLefty1, primary screen, biochemical, small-molecule microarray, 635/667 nm fluorescence (AID 1153); conditions: higher = more signal;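 further: score merges spot fluorescence with signal-to-noise ratio from the scanned slide images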
[3] = PSAC antagonists in infected red cells, primary screen, cell-based, P. falciparum Indochina, OD700, 1 h (AID 1154); conditions: P. falciparum Indochina infected RBC osmotic lysis, higher = more signal, called active from +8 up or from −8 down
[4] = PSAC antagonists in infected red cells, primary screen, cell-based, P. falciparum Indochina, OD700, 2 h (AID 1155);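 further: lysis reports solute entry through the parasite surface anion channel PSAC; channel blockers reduce lysis of infected cells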; conditions: P. falciparum Indochina infected erythrocytes, osmotic lysis OD700; higher = more signal, called active from +8 up or from −8 down
[5] = osmotic lysis modulators in infected erythrocytes, primary screen, PSAC antagonist project, cell-based, P. falciparum Indochina, OD700, 3 h (AID 1156); conditions: higher = more signal, called active from +8 up or from −8 down
[6] = PSAC antagonists in infected red cells, primary screen, cell-based, P. falciparum Indochina, OD700, 18 h (AID 1157); conditions: P. falciparum Indochina infected erythrocytes, osmotic lysis OD700, 18 h; higher = more signal, called active from +8 up or from −8 down
[7] = modulators of S6 phosphorylation in cells, primary screen, cell-based, A549, cytoblot, luminescence, serum-stimulated (AID 1158); conditions: A549 phospho-S6 cytoblot, 5 h, higher = more signal;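 further: serum-stimulated A549 lung adenocarcinoma cells; signal is phosphorylated S6 detected by cytoblot immunostaining with HRP secondary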
[8] = molecular target: NADPH oxidase 2 (Homo sapiens) (UniProt P04839); experiment: NOX2-dependent H2O2 signal modulators, primary screen, NOX inhibitor project, cell-based, HEK293-NOX2, PMA-stimulated, Amplex Red fluorescence (AID 1159); conditions: 45 min, higher = more signal, called active from +8 up or from −8 down; further: test concentration not given here
[9] = molecular target: NADPH oxidase 4 (Homo sapiens) (UniProt Q9NPH5); experiment: NOX4-dependent H2O2 signal modulators, primary screen, NOX inhibitor project, cell-based, HEK293-NOX4, tetracycline-induced, Amplex Red fluorescence (AID 1160); conditions: 45 min, higher = more signal, called active from +8 up or from −8 down
[10] = molecular target: NADPH oxidase 5 (Homo sapiens) (UniProt Q96PH1); experiment: NOX5-dependent H2O2 signal modulators, primary screen, NOX inhibitor project, cell-based, HEK293-NOX5, Amplex Red fluorescence (AID 1161); conditions: HEK293-NOX5, ionomycin, 45 min, higher = more signal
[11] = A549 cell viability effects, profiling panel, calcein-AM fluorescence, 48 h, basal (AID 1162); conditions: higher = more signal; further: test concentration not given here
[12] = adipocyte viability effects, profiling panel, cell-based, 3T3-L1 adipocytes, calcein-AM fluorescence, 48 h, basal (AID 1163); conditions: 3T3-L1 adipocytes viability, higher = more signal; further: test concentration not given here
[13] = HepG2 cell viability effects, profiling panel, calcein-AM fluorescence, 48 h, basal (AID 1164); conditions: higher = more signal; further: test concentration not given here
[14] = MM1S cell viability effects, profiling panel, calcein-AM fluorescence, 48 h, basal (AID 1165); conditions: higher = more signal;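 further: viability of MM1S multiple myeloma cells under basal unstimulated conditions; test concentration not given here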
[15] = basal RPMI8226 viability, no added stimulus, profiling panel, cell-based, calcein-AM fluorescence, 48 h, PK04 Diversity Set (AID 1166); conditions: RPMI8226 myeloma viability, higher = more signal;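 further: cells grown under basal conditions without added stimulus; test concentration not given here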
[16] = basal HepG2 mitochondrial membrane potential changes, profiling panel, cell-based, JC-1 fluorescence, 24 h, 100 nL compound (AID 1167); conditions: higher = more signal; further: test concentration not given here
[17] = basal 3T3-L1 adipocyte mitochondrial potential changes, profiling panel, cell-based, JC-1 fluorescence, 3T3-L1 adipocytes, 24 h, 100 nL compound (AID 1168); conditions: JC-1 mitochondrial fluorescence, higher = more signal, called active from +8 up or from −8 down; further: test concentration not given here
[18] = basal RPMI8226 mitochondrial membrane potential changes, profiling panel, cell-based, JC-1 fluorescence, 24 h, 100 nL compound (AID 1169); conditions: RPMI8226 myeloma, JC-1 mitochondrial potential fluorescence, higher = more signal; further: test concentration not given here
[19] = basal MM1S mitochondrial membrane potential changes, profiling panel, cell-based, JC-1 fluorescence, 24 h, 100 nL compound (AID 1170); conditions: higher = more signal; further: test concentration not given here
[20] = A549 lung cancer cell viability effects, profiling panel, resazurin fluorescence, 24 h, PK04 Diversity Set (AID 1171); conditions: higher = more signal, called active from +8 up or from −8 down; further: test concentration not given here

Chain of NADPH oxidase 2 (Homo sapiens) (P04839 whole entry, looked up): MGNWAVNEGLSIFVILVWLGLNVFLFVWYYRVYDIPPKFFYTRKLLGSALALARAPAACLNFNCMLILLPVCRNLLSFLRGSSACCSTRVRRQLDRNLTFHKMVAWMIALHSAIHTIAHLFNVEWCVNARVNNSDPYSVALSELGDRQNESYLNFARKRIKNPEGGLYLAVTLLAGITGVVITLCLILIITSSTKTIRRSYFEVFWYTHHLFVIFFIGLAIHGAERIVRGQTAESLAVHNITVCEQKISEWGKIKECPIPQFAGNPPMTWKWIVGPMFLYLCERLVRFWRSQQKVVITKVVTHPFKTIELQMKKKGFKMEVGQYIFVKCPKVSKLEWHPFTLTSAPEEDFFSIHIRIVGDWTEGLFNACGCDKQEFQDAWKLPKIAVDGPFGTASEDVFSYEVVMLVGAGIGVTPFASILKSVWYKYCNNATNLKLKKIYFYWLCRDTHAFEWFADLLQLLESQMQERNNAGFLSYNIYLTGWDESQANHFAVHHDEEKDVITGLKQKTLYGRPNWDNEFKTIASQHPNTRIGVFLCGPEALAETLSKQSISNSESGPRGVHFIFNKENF
Chain of NADPH oxidase 4 (Homo sapiens) (Q9NPH5 whole entry, looked up): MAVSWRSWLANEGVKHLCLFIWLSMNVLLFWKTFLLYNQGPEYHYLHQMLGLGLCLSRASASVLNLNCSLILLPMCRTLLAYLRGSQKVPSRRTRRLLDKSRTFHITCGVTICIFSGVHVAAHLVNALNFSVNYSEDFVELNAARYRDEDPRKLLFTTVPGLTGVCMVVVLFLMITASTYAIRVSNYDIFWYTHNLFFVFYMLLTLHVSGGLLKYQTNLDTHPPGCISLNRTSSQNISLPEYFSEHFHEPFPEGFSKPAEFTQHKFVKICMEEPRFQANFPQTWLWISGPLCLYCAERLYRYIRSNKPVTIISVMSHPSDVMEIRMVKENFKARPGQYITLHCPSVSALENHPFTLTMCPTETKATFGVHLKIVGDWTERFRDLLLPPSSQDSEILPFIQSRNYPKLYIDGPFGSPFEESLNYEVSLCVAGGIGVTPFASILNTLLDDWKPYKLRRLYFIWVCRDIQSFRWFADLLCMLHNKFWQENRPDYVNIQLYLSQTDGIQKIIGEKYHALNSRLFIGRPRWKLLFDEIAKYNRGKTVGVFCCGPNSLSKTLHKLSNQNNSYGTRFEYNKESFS
Chain of NADPH oxidase 5 (Homo sapiens) (Q96PH1 whole entry, looked up): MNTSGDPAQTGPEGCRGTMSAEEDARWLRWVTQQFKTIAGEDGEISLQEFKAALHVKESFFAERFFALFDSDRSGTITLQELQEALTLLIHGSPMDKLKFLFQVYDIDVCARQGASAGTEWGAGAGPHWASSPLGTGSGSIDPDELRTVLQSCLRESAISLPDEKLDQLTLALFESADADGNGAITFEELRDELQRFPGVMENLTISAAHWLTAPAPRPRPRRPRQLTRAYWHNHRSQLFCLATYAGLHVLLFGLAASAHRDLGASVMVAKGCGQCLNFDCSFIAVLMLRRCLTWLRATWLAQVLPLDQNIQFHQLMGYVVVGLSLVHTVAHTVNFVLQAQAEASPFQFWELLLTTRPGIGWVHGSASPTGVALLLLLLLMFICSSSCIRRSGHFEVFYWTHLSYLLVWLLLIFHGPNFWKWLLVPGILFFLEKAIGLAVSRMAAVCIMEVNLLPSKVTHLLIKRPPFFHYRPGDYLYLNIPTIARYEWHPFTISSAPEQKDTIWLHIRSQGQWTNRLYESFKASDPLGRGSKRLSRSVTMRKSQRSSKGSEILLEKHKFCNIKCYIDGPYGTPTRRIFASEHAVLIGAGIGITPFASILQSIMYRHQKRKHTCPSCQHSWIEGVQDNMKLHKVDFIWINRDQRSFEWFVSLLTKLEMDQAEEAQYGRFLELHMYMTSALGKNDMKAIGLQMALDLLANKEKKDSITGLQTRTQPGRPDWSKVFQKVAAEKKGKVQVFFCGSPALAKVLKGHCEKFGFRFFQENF

| Structure (SMILES) | z-score [1] | composite z-score [2] | z-score [3] | z-score [4] | z-score [5] | z-score [6] | z-score [7] | z-score [8] | z-score [9] | z-score [10] | z-score [11] | z-score [12] | z-score [13] | z-score [14] | z-score [15] | z-score [16] | z-score [17] | z-score [18] | z-score [19] | z-score [20] |
| --- | --- | --- | --- | --- | --- | --- | --- | --- | --- | --- | --- | --- | --- | --- | --- | --- | --- | --- | --- | --- |
| CCOC(=O)CCN1C(=O)[C@H]2[C@H]3[C@H](O)[C@H](O)CC(=NOCC=C(C)CCC=C(C)C)[C@H]3CC[C@H]2C1=O | 1.04 (inactive) | 0.148 | 1.09 (inactive) | 0.887 (inactive) | 1.25 (inactive) | 0.378 (inactive) | 0.199 | -4.23 (inactive) | 0.943 (inactive) | 0.546 | 0.844 | -1.23 | 0.536 | 0.345 | 0.15 | 0.572 | 0.408 (inactive) | 0.523 | -1.44 | -1.1 (inactive) |
| COc1ccc(COC(=O)NN=C2C[C@@H](O)[C@@H](O)[C@@H]3[C@@H]4C(=O)N(C(C)(C)C)C(=O)[C@@H]4CC[C@@H]23)cc1 | 0.244 (inactive) | -0.328 | 0.339 (inactive) | -0.039 (inactive) | -0.609 (inactive) | -0.0118 (inactive) | 1.14 | -0.384 (inactive) | 0.808 (inactive) | 0.315 | 0.901 | 0.514 | -0.777 | 0.569 | -0.448 | -1.08 | -1.14 (inactive) | -0.379 | 0.34 | 0.259 (inactive) |
| C#CCCCON=C1C[C@@H](O)[C@@H](O)[C@@H]2[C@@H]3C(=O)N(CC)C(=O)[C@@H]3CC[C@H]12 | 0.135 (inactive) | -0.0035 | 0.129 (inactive) | 0.238 (inactive) | -0.0312 (inactive) | 0.0581 (inactive) | -0.403 | -0.88 (inactive) | -0.231 (inactive) | 0.15 | -0.662 | -0.751 | 0.0801 | 0.489 | 0.516 | -0.58 | -0.625 (inactive) | -0.569 | -0.533 | -0.479 (inactive) |
| CCN(CC)CC(O)CN1CCCCc2nc(C)c(C)cc21 (stereo not given) | 0.219 (inactive) | -0.0544 | -0.446 (inactive) | -1.31 (inactive) | 0.273 (inactive) | -1.55 (inactive) | 1.43 | 0.776 (inactive) | -0.622 (inactive) | 0.419 | -0.0127 | -0.054 | 0.776 | 0.288 | 0.378 | 0.68 | 0.109 (inactive) | 0.316 | -0.989 | 0.985 (inactive) |
| CC(=O)OC[C@H]1O[C@H](CC=NO[C@@H](C)c2cc(-c3c(C)cc(C)cc3C)no2)C=C[C@@H]1OC(C)=O | 0.11 (inactive) | -0.101 | 2.12 (inactive) | 0.629 (inactive) | 1.12 (inactive) | 0.343 (inactive) | -0.194 | -1.27 (inactive) | -0.444 (inactive) | -2.99 | -0.937 | 0.318 | -0.799 | 0.267 | -1.29 | -0.158 | -0.845 (inactive) | 0.774 | -0.322 | -0.0973 (inactive) |
| CC(=O)OC[C@H]1O[C@H](CC=NO[C@H](C)c2cn([C@@H]3COC[C@H]3O)nn2)C=C[C@@H]1OC(C)=O | -0.676 (inactive) | -0.27 | -0.279 (inactive) | -1.7 (inactive) | -0.115 (inactive) | -1.7 (inactive) | 1.22 | -1.01 (inactive) | 0.127 (inactive) | 0.0052 | 0.674 | 0.062 | 0.631 | 0.621 | 0.479 | 0.00468 | 1.13 (inactive) | 0.418 | -0.466 | -0.145 (inactive) |
| O=C1C2=CC[C@H]3C(=O)N(c4ccc(F)cc4F)C(=O)[C@H]3[C@H]2[C@H](O)[C@@H]2O[C@H]12 | -0.138 (inactive) | 0.558 | -0.487 (inactive) | -0.122 (inactive) | -0.708 (inactive) | -0.0627 (inactive) | 0.311 | 0.0832 (inactive) | 0.0553 (inactive) | -0.191 | -0.463 | -0.438 | 0.0658 | -0.486 | -0.397 | -0.276 | -0.191 (inactive) | 0.0423 | 0.556 | -0.0843 (inactive) |
| CCOC(=O)[C@H](Cc1ccccc1)NC(=O)CCC1CC(OC(=O)NCCc2ccc(F)cc2)CC2(CCCC(COC(=O)NCCC(C)C)O2)O1 (stereo not given in full) | -0.15 (inactive) | 0.145 | -1.5 (inactive) | -0.302 (inactive) | 0.005 (inactive) | 0.0777 (inactive) | 0.429 | -0.0979 (inactive) | 0.397 (inactive) | 0.7 | 1.28 | -0.567 | 0.368 | 0.243 | -0.364 | 0.362 | 0.232 (inactive) | -0.353 | -0.941 | 1.87 (inactive) |
| O=C1[C@H]2[C@H]3[C@H](O)[C@H](O)CC(=NO[C@@H]4O[C@H](CO)[C@@H](O)[C@H](O)[C@H]4O)[C@@H]3CC[C@H]2C(=O)N1C[C@@H]1CCCO1 | -1.2 (inactive) | -0.0462 | 0.377 (inactive) | -0.963 (inactive) | 0.389 (inactive) | -2.39 (inactive) | 0.054 | -2.04 (inactive) | -0.772 (inactive) | -0.711 | -0.863 | -0.0334 | -0.618 | -0.0584 | -2.03 | -0.42 | -0.0322 (inactive) | 0.0485 | -1.16 | 0.226 (inactive) |
